In PubChem BioAssay (NCI):
The panel holds about 83,000 compounds, 20% with a hit somewhere; the sample as a whole holds those more often.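 Results are percent growth after 48 hours of single-concentration exposure. 100 means growth as in untreated cells, lower positive values show inhibition; negative values down to -100 show cell death.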 Unmarked numbers belong to inactive results. Active and inactive are the calls of the source. Rule for the calls: active = growth percent below 10; inactive = the rest.

Experiments:
Experiment in all cases: NCI-60 one-dose screen, 48 h (100 = growth as untreated, 0 = no growth, -100 = all killed)
Details in all cases: 10 µM
SR leukemia = tested on: SR leukemia
RPMI-8226 leukemia = tested on: RPMI-8226 leukemia
OVCAR-8 ovarian = tested on: OVCAR-8 ovarian
OVCAR-5 ovarian = tested on: OVCAR-5 ovarian
OVCAR-4 ovarian = tested on: OVCAR-4 ovarian
SK-OV-3 ovarian = tested on: SK-OV-3 ovarian
IGROV1 ovarian = tested on: IGROV1 ovarian
OVCAR-3 ovarian = tested on: OVCAR-3 ovarian
HS 578T breast = tested on: HS 578T breast
NCI/ADR-RES ovarian = tested on: NCI/ADR-RES ovarian
T-47D breast = tested on: T-47D breast
BT-549 breast = tested on: BT-549 breast
MDA-MB-435 melanoma = tested on: MDA-MB-435 melanoma
SW-620 colon = tested on: SW-620 colon
MCF7 breast = tested on: MCF7 breast
HCT-116 colon = tested on: HCT-116 colon
HCC-2998 colon = tested on: HCC-2998 colon
KM12 colon = tested on: KM12 colon

SMILES | growth (SR leukemia) | growth (RPMI-8226 leukemia) | growth (OVCAR-8 ovarian) | growth (OVCAR-5 ovarian) [%] | growth (OVCAR-4 ovarian) [%] | growth (SK-OV-3 ovarian) | growth (IGROV1 ovarian) | growth (OVCAR-3 ovarian) | growth (HS 578T breast) | growth (NCI/ADR-RES ovarian) | growth (T-47D breast) | growth (BT-549 breast) | growth (MDA-MB-435 melanoma) | growth (SW-620 colon) | growth (MCF7 breast) | growth (HCT-116 colon) | growth (HCC-2998 colon) | growth (KM12 colon)
O=C(NCc1cn(Cc2cccc(Oc3ccccc3)c2)nn1)c1cccnc1Nc1ccccc1 | 16.3% | 52.7% | 62.6% | 89.1 | 74.9 | 49.6% | 94.1% | 42.1% | 54.7% | 23.6% | 72.3% | 81.8% | -8.66% (active) | 40.8% | 18.1% | 26.1% | 57.1% | 29.5%
Clc1cc(Cl)c(Cl)c(-c2nc(-c3cccnc3)cs2)c1 | 9.83% (active) | 40% | 78.8% | 79.6 | 68.7 | 102% | 49.6% | 71.7% | 98.9% | 85.1% | -7.29% (active) | 98.3% | 4.27% (active) | 46.2% | 63.6% | 40.2% |  | 103%
FC(F)(F)c1ccc(-c2ncc(-c3ccc(C(F)(F)F)cc3)c(NCc3cc(C(F)(F)F)cc(C(F)(F)F)c3)n2)cc1 | 83.7% | 53% | 44.5% | 79.4 | 81.3 | 82.4% | 65.6% | 31.9% | 71.9% | 68.5% | 28.1% | 79.4% | 68.3% | 59.7% | 54.9% | 24.4% | 77.2% | 44.7%
Cn1c(N)c(N=Cc2ccccc2)c(=O)n(C)c1=O | 96.2% | 108% | 110% | 133 | 111 | 96.4% | 106% | 120% | 100% | 110% | 108% | 102% | 114% | 107% | 103% | 92.8% | 104% | 115%
O=C(C=P(c1ccccc1)(c1ccccc1)c1ccccc1)c1ccc(Br)cc1 | 56.6% | 47.4% | 89.1% | 104 | 95.5 | 108% | 91.4% | 64.5% | 107% | 79.9% | 87.9% | 107% | 106% | 80.7% | 92.4% | 67.8% |  | 83.4%
O=C(COc1ccc(Cl)cc1Cl)Oc1coc(CSc2nc3ccccc3s2)cc1=O | 98.6% | 87% | 21.3% | 116 | 99.1 | 102% | 64.3% | 114% | -1.61% (active) | 104% | 101% | 108% | 114% | 20.7% | 102% | 105% |  | 110%
COc1cc(Nc2ccnc(N3CCN(c4ccnc5cc(Cl)ccc45)CC3)n2)cc(OC)c1 | -17% (active) | -27.6% (active) | 1.09% (active) | 30.8 | 30.4 | 6.6% (active) | 3.24% (active) | 15% | 24.6% | 7.19% (active) | -16.6% (active) | -4.01% (active) | 1.35% (active) | 11% | 0.585% (active) | 5.15% (active) | 9.25% (active) | 8.26% (active)
Nc1ccccc1NC(=O)CCCCCCC(=O)Nc1ccc2c(c1)/C(=C/c1ccc[nH]1)C(=O)N2 | 26.8% | -17.6% (active) | 26.2% | 67 | 35.1 | 38.4% | 49.7% | 29.3% | 27.5% | 93.1% | 37.9% | 22% | 37.8% | 47.4% | 15.9% | 17% | 70.2% | 13.7%
COc1cc(/C=C2\C(=O)Nc3cc(C)c(O)cc32)cc(OC)c1OC | 21.4% | -18.3% (active) | 72.1% | 94.5 | 62.6 | 77.5% | 47.7% | 35.7% | 56.6% | 51.4% | 39.2% | 42.3% | -34.5% (active) | 55.1% | 25.7% | 56.8% |  | 21.9%
Cc1ccc(Cl)cc1Nc1nc(C(F)(F)F)ccc1C(=O)N/N=C/c1c(Cl)cccc1Cl | 123% | -51.2% (active) | 10.6% | 24.2 | 17.5 | -8.46% (active) | -8.67% (active) | -28.5% (active) | -10.1% (active) | 5.19% (active) | -10.9% (active) | 31% | 13.1% | 3.99% (active) | 2.24% (active) | 12.7% |  | -15.9% (active)
CCOc1nc(-c2ccccc2)cc2c(O)c(C(=O)NC(C)C)[nH]c(=O)c12 | 94% | 40.1% | 103% | 114 | 118 | 98.6% | 65.4% | 100% | 82.5% | 96.8% | 97.3% | 147% | 105% | 96.1% | 98.9% | 101% |  | 106%
COc1ccc2oc(=O)cc(C(c3ccc[nH]3)c3ccc[nH]3)c2c1 | 1.93% (active) | -3.8% (active) | -4.93% (active) | 34.8 | 38.8 | 7.19% (active) | 25.5% | -8.55% (active) | 18.8% | 7.99% (active) | 22.5% | -13.4% (active) | -24.3% (active) | 25.6% | 13.9% |  | -5.71% (active) | 
CC(=O)Oc1ccc(C2=Cc3ccc(OC(C)=O)cc3OC2C)cc1 (centres undefined) | 8.85% (active) | 19.5% | 60.9% | 122 | 79.4 | 81% | 55.8% | 33.1% | 42.8% | 25% | 88.5% | 42.9% | 25.2% | 47% | 49.1% | 38.3% | 78.2% | 39%
c1ccc(CC(NCCNC(Cc2ccccc2)c2ccccc2)c2ccccc2)cc1 (centres undefined) | -33.7% (active) | -41.1% (active) | 22.5% | 55.2 | 35.6 | 84% | 36.4% | 22.9% | 73.4% | 38.8% | 13.9% | 56.6% | 38% | 5.83% (active) | -7.95% (active) | -25.3% (active) | 3.25% (active) | 16.3%
COc1ccc(S(=O)(=O)Nc2ccc(OCc3nnc(-c4ccc(Cl)cc4)o3)c(F)c2)cc1 | 18.4% | 31.6% | 60.4% | 98.5 | 45.5 | 78.8% | 79.4% | 71.8% | 86.3% | 45.7% | 9.53% (active) | 55% | 64% | 84.5% | 42.8% | 54.6% | 74.2% | 56.3%
O=C1/C(=C/c2ccc(O)cc2)Oc2ccc(Cl)cc21 | 109% | 119% | 79.4% | 106 | 120 | 111% | -27.4% (active) | 92.9% | 87.1% | 87.3% | 72.2% | 63.1% | 82.5% | 103% | 43.2% | 65.7% | 101% | 101%
COc1cc(Cn2c(-c3ccccc3)c(Cl)c3c2-c2oncc2CC3)cc(OC)c1 | 0.637% (active) | 58.9% | 92.8% | 96.7 | 76.8 | 97.2% | 16.2% | 45.9% | 52.8% | 47.6% | 73.8% | 87.4% | -0.829% (active) | 15.8% | 102% |  | 84.4% | 41.7%
O=C(NNc1nc(N2CCCC2)nc(N2CCCC2)n1)c1ccccc1 | 70.8% | 106% | 104% | 100 | 106 | 121% | 103% | 108% | 104% | 102% | 97.6% | 112% | 117% | 104% | 96.2% |  | 106% | 104%
